# Assay results taken from the supplement of paper PMC11402862.
# Tests used:
# Experiment in all cases: luciferase reporter transactivation, fold of solvent control; higher = stronger receptor activation
# Settings in all cases: HEK293T, exposure time: 24 h
# CAR LBD (GAL4 fusion) = tested on: CAR LBD (GAL4 fusion)
# Summary of the method: (§1)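 HEK293T cells (2 × 10^4 cells/well, 96-well plates, DMEM with 10% FBS, 37 °C, 5% CO2) were transiently transfected with TransIT-LT1. Each well received a GAL4 fusion of one human nuclear receptor ligand-binding domain, a GAL4-(UAS)5-TK firefly luciferase reporter and a Renilla luciferase plasmid. Cells were exposed for 24 h to compound between 1 and 500 µM in DMEM with 0.5% DMSO. Transactivation was firefly/Renilla luciferase as fold of solvent control, averaged over biological replicates.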
# [1] = tested on: LXRalpha LBD (GAL4 fusion)
# Summary of the method: as §1
# [2] = tested on: PPARdelta LBD (GAL4 fusion)
# Summary of the method: as §1
# PXR LBD (GAL4 fusion) = PXR LBD (GAL4 fusion) (UniProt O75469)
# Summary of the method: as §1
# RARalpha (GAL4 fusion) = tested on: RARalpha (GAL4 fusion)
# Summary of the method: as §1
# Sequence of PXR LBD (GAL4 fusion) (O75469 whole entry, looked up, the tested form may be a part): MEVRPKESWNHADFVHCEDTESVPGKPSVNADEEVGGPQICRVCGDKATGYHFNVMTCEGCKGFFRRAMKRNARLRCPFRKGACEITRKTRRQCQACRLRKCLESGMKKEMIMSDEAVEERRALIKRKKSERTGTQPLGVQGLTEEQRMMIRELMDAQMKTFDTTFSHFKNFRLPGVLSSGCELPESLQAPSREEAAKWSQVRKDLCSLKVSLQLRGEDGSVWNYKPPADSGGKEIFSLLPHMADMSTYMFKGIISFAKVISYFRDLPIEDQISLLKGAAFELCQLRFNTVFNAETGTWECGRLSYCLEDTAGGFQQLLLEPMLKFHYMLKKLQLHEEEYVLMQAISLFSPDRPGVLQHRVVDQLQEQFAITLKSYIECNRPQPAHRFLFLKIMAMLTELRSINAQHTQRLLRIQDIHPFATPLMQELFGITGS
smiles,measurement,setting,value
NS(=O)(=O)C(F)(F)C(F)(F)C(F)(F)C(F)(F)C(F)(F)C(F)(F)C(F)(F)C(F)(F)F [perfluorooctane sulfonamide],luciferase reporter transactivation,CAR LBD (GAL4 fusion); concentration: 1 µM,1.08
same,luciferase reporter transactivation,CAR LBD (GAL4 fusion); concentration: 2.5 µM,1.29
same,luciferase reporter transactivation,CAR LBD (GAL4 fusion); concentration: 5 µM,1.18
same,luciferase reporter transactivation,CAR LBD (GAL4 fusion); concentration: 10 µM,1.06
same,luciferase reporter transactivation,CAR LBD (GAL4 fusion); concentration: 100 µM,0.995
same,luciferase reporter transactivation,[1]; concentration: 1 µM,1.05
same,luciferase reporter transactivation,[1]; concentration: 2.5 µM,0.997
same,luciferase reporter transactivation,[1]; concentration: 5 µM,1.08
same,luciferase reporter transactivation,[1]; concentration: 10 µM,1.03
same,luciferase reporter transactivation,[1]; concentration: 100 µM,1.09
same,luciferase reporter transactivation,[2]; concentration: 1 µM,1.15
same,luciferase reporter transactivation,[2]; concentration: 2.5 µM,1.03
same,luciferase reporter transactivation,[2]; concentration: 5 µM,0.974
same,luciferase reporter transactivation,[2]; concentration: 10 µM,0.826
same,luciferase reporter transactivation,[2]; concentration: 100 µM,0.935
same,luciferase reporter transactivation,PXR LBD (GAL4 fusion); concentration: 1 µM,0.779
same,luciferase reporter transactivation,PXR LBD (GAL4 fusion); concentration: 2.5 µM,0.819
same,luciferase reporter transactivation,PXR LBD (GAL4 fusion); concentration: 5 µM,0.699
same,luciferase reporter transactivation,PXR LBD (GAL4 fusion); concentration: 10 µM,0.703
same,luciferase reporter transactivation,PXR LBD (GAL4 fusion); concentration: 100 µM,0.74
same,luciferase reporter transactivation,RARalpha (GAL4 fusion); concentration: 1 µM,1.02
same,luciferase reporter transactivation,RARalpha (GAL4 fusion); concentration: 2.5 µM,0.969
same,luciferase reporter transactivation,RARalpha (GAL4 fusion); concentration: 5 µM,1.32
same,luciferase reporter transactivation,RARalpha (GAL4 fusion); concentration: 10 µM,1.47
same,luciferase reporter transactivation,RARalpha (GAL4 fusion); concentration: 100 µM,1.71
O=C(O)C(F)(F)C(F)(F)F [perfluoropropanoic acid],luciferase reporter transactivation,CAR LBD (GAL4 fusion); concentration: 1 µM,0.94
same,luciferase reporter transactivation,CAR LBD (GAL4 fusion); concentration: 5 µM,0.855
same,luciferase reporter transactivation,CAR LBD (GAL4 fusion); concentration: 10 µM,0.923
same,luciferase reporter transactivation,CAR LBD (GAL4 fusion); concentration: 25 µM,0.983
same,luciferase reporter transactivation,CAR LBD (GAL4 fusion); concentration: 50 µM,1.12
same,luciferase reporter transactivation,CAR LBD (GAL4 fusion); concentration: 100 µM,1.11
same,luciferase reporter transactivation,CAR LBD (GAL4 fusion); concentration: 250 µM,1.15
same,luciferase reporter transactivation,CAR LBD (GAL4 fusion); concentration: 500 µM,1.31
same,luciferase reporter transactivation,[1]; concentration: 1 µM,0.9
same,luciferase reporter transactivation,[1]; concentration: 5 µM,0.907
same,luciferase reporter transactivation,[1]; concentration: 10 µM,0.949
same,luciferase reporter transactivation,[1]; concentration: 25 µM,0.933
same,luciferase reporter transactivation,[1]; concentration: 50 µM,1
same,luciferase reporter transactivation,[1]; concentration: 100 µM,0.953
same,luciferase reporter transactivation,[1]; concentration: 250 µM,0.94
same,luciferase reporter transactivation,[1]; concentration: 500 µM,0.97
same,luciferase reporter transactivation,[2]; concentration: 1 µM,0.959
same,luciferase reporter transactivation,[2]; concentration: 5 µM,1.14
same,luciferase reporter transactivation,[2]; concentration: 10 µM,1.27
same,luciferase reporter transactivation,[2]; concentration: 25 µM,1.2
same,luciferase reporter transactivation,[2]; concentration: 50 µM,1.26
same,luciferase reporter transactivation,[2]; concentration: 100 µM,1.21
same,luciferase reporter transactivation,[2]; concentration: 250 µM,1.22
same,luciferase reporter transactivation,[2]; concentration: 500 µM,1.31
same,luciferase reporter transactivation,PXR LBD (GAL4 fusion); concentration: 1 µM,0.362
same,luciferase reporter transactivation,PXR LBD (GAL4 fusion); concentration: 5 µM,0.532
same,luciferase reporter transactivation,PXR LBD (GAL4 fusion); concentration: 10 µM,0.495
same,luciferase reporter transactivation,PXR LBD (GAL4 fusion); concentration: 25 µM,0.632
same,luciferase reporter transactivation,PXR LBD (GAL4 fusion); concentration: 50 µM,0.626
same,luciferase reporter transactivation,PXR LBD (GAL4 fusion); concentration: 100 µM,0.695
same,luciferase reporter transactivation,PXR LBD (GAL4 fusion); concentration: 250 µM,0.601
same,luciferase reporter transactivation,PXR LBD (GAL4 fusion); concentration: 500 µM,0.727
same,luciferase reporter transactivation,RARalpha (GAL4 fusion); concentration: 1 µM,0.332
same,luciferase reporter transactivation,RARalpha (GAL4 fusion); concentration: 5 µM,0.321
same,luciferase reporter transactivation,RARalpha (GAL4 fusion); concentration: 10 µM,0.367
same,luciferase reporter transactivation,RARalpha (GAL4 fusion); concentration: 25 µM,0.387
same,luciferase reporter transactivation,RARalpha (GAL4 fusion); concentration: 50 µM,0.632
same,luciferase reporter transactivation,RARalpha (GAL4 fusion); concentration: 100 µM,0.652
same,luciferase reporter transactivation,RARalpha (GAL4 fusion); concentration: 250 µM,0.977
same,luciferase reporter transactivation,RARalpha (GAL4 fusion); concentration: 500 µM,0.946
